Our source for the max response and Potency values is PubChem BioAssay (NCATS).

Each structure is given as a SMILES string. Inconclusive results are not listed. Unmarked numbers belong to inactive results. The source made the active and inactive calls. Calls come from the whole dose curve; as a rule, active = well fitted curve in the direction sought with a large enough effect; inconclusive = small, poorly fitted or top-dose-only effect, or another doubt; inactive = no such curve, though single readings can be large; an effect the other way counts as inactive or inconclusive. Peptide text beside a SMILES is read from it.

Assay [1] is described as follows: qHTS Assay for Identifying Gametocytocidal Compounds (AID 743244).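 Note: actives lower the fluorescent signal which means gametocytes are killed.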 To be noted: P. falciparum 3D7 stage III-V gametocytes, alamarBlue, 72 h; max response: active compounds read low. The gist of the method:
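In this qHTS viability screen, late-stage 3D7 gametocytes are incubated with compound for 72 h, then with alamarBlue for 24 h; reduced resorufin fluorescence marks killing.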
(In qHTS, concentration-response curves come from the screen itself.)

A short description of assay [2]: qHTS assay to identify small molecule inhibitors of chordoma cells - UCH-1 (AID 1259355). Note: nearly all actives have a fitted effect of over 55% in size. Note: potency is the fitted concentration of half-maximal effect; series mostly up to about 46 µM. The gist of the method: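 Cells (800/well) were seeded and left overnight at 37 C, 5% CO2, then treated with drugs at 15 concentrations plus a combination mix of auranofin, camptothecin, doxorubicin, rubitecan and topotecan. Viability after 48hr was read by CellTiter-Glo luminescence.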

Assay [3] can be described thus: qHTS assay to identify small molecule inhibitors of chordoma cells - UCH-2 (AID 1259356). Note: potency is the fitted concentration of half-maximal effect.
% is set by controls: 0 for no effect and ±100 for the full control effect.

`COC(=O)CCC(=O)CN`: the max response in assay [1] is -0.174%. For the same molecule, the Potency result in assay [2] and in assay [3] was “inactive” in each case.

`Cc1cc(/C=C/c2ccc3cc(N(C)C)ccc3[n+]2C)c(C)n1-c1ccccc1`: the Potency in assay [2] was 5.01 µM (active). Further, the Potency result in assay [3] is “inactive”.

As to `Oc1cc(O)c2c(c1)OC(c1ccc(O)c(O)c1)C(O)C2` (stereo unspecified), the Potency entry in assay [2] was “inactive”. With `CCCCCC(CC)COC(=O)CC(C(=O)OCC(CC)CCCC)S(=O)(=O)O` (stereo unspecified), in assay [2], the Potency entry is “inactive”. The same measure, in the same setting: then `COC(=O)[C@H]1[C@H]2CC3c4[nH]c5ccccc5c4CCN3C[C@@H]2CC[C@@H]1O` (stereo partly specified), with “inactive”.

With `COc1ccc(CCNC[C@H](O)c2ccc(O)cc2)cc1OC`, the max response in assay [1] was 3.09%. Further, the Potency entry in assay [2] and in assay [3] was “inactive” in each case.

Take `NC1C2CN(c3nc4c(cc3F)c(=O)c(C(=O)O)cn4-c3ccc(F)cc3F)CC12` (stereo unspecified): the Potency result in assay [2] is “inactive”. Regarding `NC(=O)c1ncn(C2OC(CO)C(O)C2O)n1` (stereo unspecified), the Potency entry in assay [2] is “inactive”. For the molecule `C[C@@H]1[C@H](O)[C@@H](C)/C=C/C=C\C=C\C=C\C=C\C=C\C=C\[C@H](O[C@@H]2O[C@H](C)[C@@H](O)[C@H](N)[C@@H]2O)C[C@@H]2O[C@](O)(C[C@@H](O)C[C@@H](O)[C@H](O)CC[C@@H](O)C[C@@H](O)CC(=O)O[C@H]1C)C[C@H](O)[C@H]2C(=O)O` (stereo in doubt), the max response in assay [1] was 4.52%. For the same molecule, the Potency result in assay [2] and in assay [3] was “inactive” each time. As to `CC1(C)S[C@@H]2[C@H](NC(=O)C(C(=O)O)c3ccsc3)C(=O)N2[C@H]1C(=O)O` (stereo partly specified), the max response in assay [1] is 10.2%. The Potency result in assay [2] and in assay [3] was “inactive” throughout. For the molecule `CCCCCCCCCCCCCCCC(=O)OCC(COC(=O)CCCCCCCCCCCCCCC)OC(=O)CCCCCCCCCCCCCCC`, the max response in assay [1] is 4.37%. Also, the Potency entry in assay [2] and in assay [3] was “inactive” throughout.

With `CC(Cc1ccc(O)c(O)c1)C(C)Cc1ccc(O)c(O)c1` (stereo unspecified), the Potency entry in assay [2] is “inactive”. Turning to `COCC(=O)Nc1cc(Sc2ccccc2)ccc1N=C(NC(=O)OC)NC(=O)OC`, the max response in assay [1] is -1.05%. The Potency result in assay [2] and in assay [3] was “inactive” each time.

Turning to `CCCCCCOc1ccc(C(=N)N(CCCC)CCCC)c2ccccc12`, the Potency result in assay [2] was “inactive”. As for `Cc1cc(CC(C)CC(C)(C)C)n(O)c(=O)c1` (stereo unspecified) (tested in a mixture with another compound), the Potency result in assay [2] was “inactive”.

Consider `CCCCC(=O)OCC(=O)[C@]1(O)Cc2c(O)c3c(c(O)c2[C@@H](O[C@H]2C[C@H](NC(=O)C(F)(F)F)[C@H](O)[C@H](C)O2)C1)C(=O)c1c(OC)cccc1C3=O`, for which the Potency in assay [2] is 6.31 µM (active). With `Clc1cc(Cl)c(OCC#CI)cc1Cl`, the Potency result in assay [2] and in assay [3] was “inactive” each time. With `CCCC(=O)Nc1ncnc2c1ncn2C1OC2COP(=O)(O)OC2C1OC(=O)CCC` (stereo unspecified), the Potency result in assay [2] was “inactive”. As to `C[C@]12C=CC(=O)N[C@@H]1CC[C@@H]1[C@@H]2CC[C@]2(C)[C@@H](C(=O)Nc3cc(C(F)(F)F)ccc3C(F)(F)F)CC[C@@H]12`, the Potency result in assay [2] was “inactive”.

As for `C#CCOc1ccc2c(C)cc(=O)oc2c1`, the max response in assay [1] was 7.39%. Moreover, the Potency result in assay [2] and in assay [3] was “inactive” each time. For `CCN(CC)CCOc1ccc(-c2nc3cc(Cl)ccc3s2)cc1`, the Potency result in assay [2] and in assay [3] was “inactive” in each case. `CN=C(NC#N)Nc1ccc(C2=NNC(=O)C[C@@H]2C)cc1`: the Potency result in assay [2] was “inactive”. On to `CC(=O)N[C@@H](CC(=O)O)C(=O)N[C@@H](CCC(=O)O)C(=O)O` (Ac-Asp-Glu-OH), for which, in assay [2], the Potency entry was “inactive”. Consider `Cc1c(C)c2c(c(C)c1O)CC[C@@](C)(CCC[C@@H](C)CCC[C@@H](C)CCCC(C)C)O2`, for which the Potency result in assay [2] was “inactive”. For `CC[N+](C)(C)Cc1ccccc1Br`, the max response in assay [1] is 2.98%. In addition, the Potency entry in assay [2] and in assay [3] was “inactive” in each case. On to `CNc1cc(OC)c(C(=O)N[C@H]2CCN(Cc3ccccc3)[C@H]2C)cc1Cl`, for which, in assay [1], the max response was -16.8%. Besides, the Potency entry in assay [2] and in assay [3] was “inactive” throughout. Regarding `CCC(=O)O[C@]1(C(=O)CCl)[C@@H](C)C[C@H]2[C@@H]3C[C@H](F)C4=CC(=O)C=C[C@]4(C)[C@@]3(F)[C@@H](O)C[C@@]21C`, in assay [2], the Potency entry was “inactive”. `C[C@]12O[C@H](C[C@]1(O)CO)n1c3ccccc3c3c4c(c5c6ccccc6n2c5c31)CNC4=O`: the Potency in assay [2] is 11.2 µM (active); in assay [3] it was 10.3 µM (active).

`C#C[C@]1(O)CC[C@H]2[C@@H]3CCC4=CCCC[C@@H]4[C@H]3C(=C)C[C@@]21CC`: the max response in assay [1] was -1.95%. In addition, the Potency entry in assay [2] and in assay [3] was “inactive” throughout. On to `C=C[C@]1(C)C[C@@H](OC(=O)CSC(C)(C)CNC(=O)[C@H](N)C(C)C)[C@]2(C)[C@H](C)CC[C@]3(CCC(=O)[C@H]32)[C@@H](C)[C@@H]1O`, for which the Potency entry in assay [2] and in assay [3] was “inactive” in each case.

Regarding `CC[C@@H](C(=O)O)[C@@H]1O[C@@H]([C@@H](C)[C@H](O)[C@H](C)C(=O)[C@H](CC)[C@H]2O[C@]3(C=C[C@@H](O)[C@]4(CC[C@@](C)([C@H]5CC[C@](O)(CC)[C@H](C)O5)O4)O3)[C@H](C)C[C@@H]2C)[C@@H](C)C[C@@H]1C`, the figures for the Potency in assay [2] and in assay [3] were 3.55 µM (active) and 8.2 µM (active), respectively. Take `CCOC(=O)C1=CC2(CC)CCCN3CCc4c(n1c1ccccc41)C32` (stereo unspecified): the Potency result in assay [2] was “inactive”. `COc1cc(-c2ccc(-[n+]3nc(-c4ccccc4)nn3-c3ccc([N+](=O)[O-])cc3)c(OC)c2)ccc1-[n+]1nc(-c2ccccc2)nn1-c1ccc([N+](=O)[O-])cc1`: the values for the Potency in assay [2] and in assay [3] were 31.6 µM (active) and 9.2 µM (active), respectively. With `CCCCCCC(O)C/C=C/CCCCCCCC(=O)O` (stereo unspecified), the Potency entry in assay [2] was “inactive”.
